According to PubChem BioAssay (NCATS):
Results filed as inconclusive are left out. Active and inactive are the calls of the source. Unless noted, calls follow the shape of the dose curve; as a rule, active = well fitted curve in the direction sought with a large enough effect; inconclusive = small, poorly fitted or top-dose-only effect, or another doubt; inactive = no such curve, though single readings can be large; an effect the other way counts as inactive or inconclusive.

Key:
[1] = biological target: Peroxisome proliferator-activated receptor gamma (Homo sapiens) (UniProt P37231); assay: qHTS assay for small molecule agonists of peroxisome proliferator-activated receptor gamma signaling (AID 588536; active = well fitted curve in the direction sought with a large enough effect in the signal ratio, with a control signal flat, not every such curve was filed as active; the % refers to the signal ratio;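 also: 0% = DMSO basal wells and 100% = rosiglitazone at 2 µM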); conditions: HEK293 PPARg-UAS-bla, beta-lactamase ratio, 16 h, percent of rosiglitazone response, DMSO as zero; series mostly up to 76.7 µM
How it was run: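 GeneBLAzer PPAR-gamma-UAS-bla HEK293 cells in 1% charcoal/dextran-treated FBS medium were treated 16 h at 37 C with compounds. Beta-lactamase activity was read by CCF4 ratio (460/530 nm). Response was normalized to 2 uM rosiglitazone (100%) and DMSO, then Hill-fitted for EC50 and efficacy.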

[2] = qHTS assay for small molecule agonists of retinoid X receptor alpha signaling (AID 588544; calls by dose curve;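 as to activation: 0% = DMSO basal wells and 100% = reference agonist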); conditions: HEK293T RXRa-UAS-bla, beta-lactamase reporter, 18 h; 530 nm emission
[3] = biological target: Retinoic acid receptor RXR-alpha (Homo sapiens) (UniProt P19793); assay: as above; conditions: HEK293T RXRa-UAS-bla, beta-lactamase reporter, 18 h; series mostly up to 76.7 µM
[4] = biological target: Thyroid hormone receptor beta (Homo sapiens) (UniProt P10828); assay: qHTS assay for small molecule agonists of thyroid hormone receptor beta signaling (AID 588545; calls by dose curve); conditions: TR-UAS-bla GripTite HEK 293, beta-lactamase ratio, agonist mode, 18 h; series mostly up to 76.7 µM
How it was run: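 In this cell-based screen, titrated compounds act on HEK 293 cells held in medium with 2% charcoal/dextran FBS, NEAA and pyruvate for 18 hrs at 37 C. Responses are expressed relative to T3 (10 nM) as 100% and basal DMSO as 0%.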

[5] = qHTS assay for small molecule antagonists of retinoid X receptor alpha signaling (AID 588546; active = well fitted inhibition curve with a large enough effect in the signal ratio, with a control signal flat, not every such curve was filed as active; the % refers to the signal ratio;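 also: cells stimulated with 9-cis-retinoic acid as agonist; % is scaled to controls: 0 for no effect and ±100 for the full control effect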); conditions: HEK293T RXRa-UAS-bla, beta-lactamase ratio, antagonist mode; measured here: W530 green channel, cytotoxicity proxy
How it was run: (§1)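 Beta-lactamase reporter inhibition, read as CCF4 fluorescence ratio (ex 405, em 460/530 nm) after 2 h at RT. HEK293T UAS-bla cells, 2500/well, were stimulated with 9-cis-RA at 500 or 100 nM final alongside test compound for 18 h at 37 C.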

[6] = biological target: Retinoic acid receptor RXR-alpha (Homo sapiens) (UniProt P19793); assay: as above; conditions: HEK293T RXRa-UAS-bla, beta-lactamase ratio, antagonist mode
How it was run: as §1

[7] = qHTS assay for small molecule activators of the p53 signaling pathway (AID 651743; active = well fitted activation curve with a large enough effect in the signal ratio, not every such curve was filed as active; the % refers to the signal ratio; also: % of control where 0% means no effect); conditions: HCT-116 p53RE-bla, beta-lactamase FRET ratio, 16 h; activation: stronger effect = higher value
How it was run: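 p53RE-bla HCT-116 cells with a stably integrated beta-lactamase reporter under p53 response elements were plated, rested 5 hours at 37 C/5% CO2, then exposed to compounds in DMSO for 16 hours at 37 C. LiveBLAzer B/G FRET substrate was read after 2 hours at room temperature.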

[8] = qHTS assay for small molecule activators of the nuclear factor-kappa B (NF-kB) signaling pathway (AID 651749; active = well fitted activation curve with a large enough effect in the signal ratio; the % refers to the signal ratio; also: % of control where 0% means no effect); conditions: NF-kB-bla ME-180 cells, beta-lactamase FRET ratio, 16 h; activation: stronger effect = higher value
How it was run: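 ME-180 cells stably carrying a beta-lactamase reporter under an NF-kB response element were exposed to compound or DMSO vehicle for 16 hr at 37C, 5% CO2. Pathway activation was read by FRET, since reporter expression disrupts FRET.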

[9] = qHTS assay for environmental chemicals that activate the Aryl hydrocarbon Receptor (AhR) signaling pathway (AID 651777); conditions: 1A2-DRE human hepatoma cells, luciferase, 24 h; activation: stronger effect = higher value; also: % of control where 0% means no effect; nearly all actives have a fitted effect of over 15% in size
How it was run: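 Human hepatoma 1A2-DRE cells stably carrying a DRE/CYP1A2 promoter–luciferase reporter, 1,200 cells/well, exposed to compound 24 hr at 37 C. Luciferase read by One-Glo luminescence after 30 min at room temperature; increased signal marks AhR activation.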

[10] = biological target: Peroxisome proliferator-activated receptor alpha (Homo sapiens) (UniProt Q07869); assay: qHTS assay for small molecule agonists of the peroxisome proliferator-activated receptor alpha (PPARalpha) signaling pathway (AID 651778); conditions: PathHunter PPARalpha complementation, chemiluminescence, 6 h; max response: stronger effect = higher value; also: % of control where 0% means no effect
How it was run: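 Cells plated at 2,000/well and held overnight at 37 C, 5% CO2, then compound added by pin tool for 6 hr; after PathHunter detection reagent and 60 min at room temperature, chemiluminescence from enzyme complementation was read.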

[11] = qHTS assay for small molecule agonists of the antioxidant response element (ARE) signaling pathway measured by Nrf2-dependant transcriptional activity (AID 720636; active = well fitted curve in the direction sought with a large enough effect in the repeat runs; an effect the other way counts as inactive or inconclusive; also: % of control where 0% means no effect); conditions: ARE-luc HepG2, Nrf2 luciferase reporter, 16 h; series mostly up to 92.4 µM
How it was run: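 ARE-luc HepG2 cells carrying an Nrf2-responsive luciferase reporter, in medium with 1% dialyzed FBS, exposed to compound for 16 hr at 37 C, 5% CO2. Luminescence read 30 min after ONE-Glo addition.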

[12] = qHTS assay for small molecule agonists of the antioxidant response element (ARE) signaling pathway measured by Nrf2-dependant transcriptional activity - cell viability counter screen (AID 720653; active = well fitted curve in the direction sought with a large enough effect in the repeat runs; an effect the other way counts as inactive or inconclusive; also: % is scaled to controls: 0 for no effect and ±100 for the full control effect); conditions: ARE-bla HepG2 viability, CellTiter-Glo ATP luminescence, 16 h; max response: stronger effect = lower value
How it was run: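 ARE-bla HepG2 cells (2,000/well) rested 5 hrs at 37C/5% CO2, then exposed to compounds in DMSO for 16 hrs. Viability was read in the same wells as intracellular ATP by luminescence, 30 min at room temperature after reagent addition.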

[13] = qHTS assay for cell viability of HEK293 cells (AID 743288); conditions: ATP luminescence (CellTiter-Glo), 18 h; max response: stronger effect = lower value; also: % is scaled to controls: 0 for no effect and ±100 for the full control effect; nearly all actives have a fitted effect of over 50% in size
How it was run: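 The Tox21 protocol used parental HEK293 cells treated for 18 h at 37 C with compounds delivered by pintool; ATP-coupled luminescence after 30 min at room temperature gave viability.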

[14] = qHTS assay for cell viability of the p53RE-bla HCT-116 cell line (AID 743292); conditions: p53RE-bla HCT-116 viability, ATP luminescence, 16 h; series mostly up to 95 µM; also: % is scaled to controls: 0 for no effect and ±100 for the full control effect; nearly all actives have a fitted effect of over 55% in size
How it was run: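 CellSensor p53RE-bla HCT-116 cells (4,000/well) pre-incubated 5 h at 37 C, then exposed to compounds in DMSO for 16 h at 37 C. Viability read as ATP content by CellTiter-Glo luminescence after 30 min at room temperature.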

[15] = biological target: Nuclear receptor subfamily 1 group I member 2 (Rattus norvegicus) (UniProt Q9R1A7); assay: qHTS assay for small molecule activators of the rat pregnane X receptor (rPXR) signaling pathway (AID 651751; call rule not given here; also: 0% is about no effect); conditions: rPXR reporter cells, luciferase (One-Glo), 24 h
[16] = qHTS assay for small molecule activators of the human pregnane X receptor (PXR) signaling pathway (AID 720659; call rule not given here; also: 0% is about no effect); conditions: DPX-2 HepG2 CYP3A4-luciferase, 24 h; series mostly up to 92.3 µM
[17] = biological target: Glucocorticoid receptor (Homo sapiens) (UniProt P04150); assay: qHTS assay for small molecule agonists of glucocorticoid receptor signaling (AID 588532; active = well fitted curve in the direction sought with a large enough effect in the signal ratio, with a control signal flat; the % refers to the signal ratio;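 also: 100% = dexamethasone at 0.1 µM and 0% = DMSO only wells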); conditions: HeLa MMTV-bla, beta-lactamase ratio, agonist, 18 h; stronger effect = higher value; percent of dexamethasone control, DMSO zero
How it was run: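 MMTV-bla HeLa, beta-lactamase reporter; medium with 1% charcoal/dextran-stripped FBS; cpds up to 92 uM, 18 h, 37 C; CCF4 readout 460/530 nm; Hill fit → EC50, efficacy vs 0.1 uM dexamethasone = 100%.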

[18] = qHTS assay for small molecule antagonists of peroxisome proliferator-activated receptor delta signaling (AID 588535); conditions: HEK293T PPARd-UAS-bla, beta-lactamase FRET ratio, 18 h; 460 nm channel;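 also: cells co-treated with a PPAR-delta agonist as stimulator during compound exposure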
How it was run: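 GeneBLAzer PPAR-delta-UAS-bla HEK293T cells in medium with 2% charcoal/dextran FBS were preincubated 5 hrs at 37 C, then given compounds, incubated 18 hrs at 37 C, and read by CCF4 beta-lactamase fluorescence; IC50 from Hill fits.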

[19] = biological target: Peroxisome proliferator-activated receptor gamma (Homo sapiens) (UniProt P37231); assay: qHTS assay for small molecule antagonists of peroxisome proliferator-activated receptor gamma signaling (AID 588537; active = well fitted inhibition curve with a large enough effect in the signal ratio, with a control signal flat, not every such curve was filed as active; the % refers to the signal ratio;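 also: reporter cells co-stimulated with 50 nM rosiglitazone agonist during compound treatment; % of control where 0% means no effect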); conditions: HEK293 PPARg-UAS-bla, beta-lactamase ratio, antagonist mode; series mostly up to 76.8 µM
How it was run: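 PPAR-gamma-UAS-bla HEK293 cells (3000/well, 1% charcoal/dextran-stripped FBS) were preincubated 6-6.5 h at 37 C, given titrated compounds, then stimulated with 50 nM rosiglitazone for 16 h. Beta-lactamase activity was read with CCF4 dye; IC50 came from Hill fits.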

[20] = biological target: Thyroid hormone receptor beta (Homo sapiens) (UniProt P10828); assay: qHTS assay for small molecule antagonists of thyroid hormone receptor beta signaling (AID 588547; active = well fitted inhibition curve with a large enough effect in the signal ratio, with a control signal flat, not every such curve was filed as active; the % refers to the signal ratio;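 also: cells stimulated with 0.4 nM T3 agonist during compound exposure; % is scaled to controls: 0 for no effect and ±100 for the full control effect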); conditions: TR-UAS-bla HEK293, beta-lactamase ratio, antagonist mode, 18 h
How it was run: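 TR-UAS-bla GripTite HEK293 cells in 2% charcoal/dextran FBS medium were preincubated 4 h at 37 C, given compound (0.59 nM to 92 uM) plus 0.4 nM T3 (final) for 18 h, then CCF4 for 2 h at RT; Hill fit gave IC50.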

Nuclear receptor subfamily 1 group I member 2 (Rattus norvegicus), sequence (Q9R1A7 whole entry, looked up): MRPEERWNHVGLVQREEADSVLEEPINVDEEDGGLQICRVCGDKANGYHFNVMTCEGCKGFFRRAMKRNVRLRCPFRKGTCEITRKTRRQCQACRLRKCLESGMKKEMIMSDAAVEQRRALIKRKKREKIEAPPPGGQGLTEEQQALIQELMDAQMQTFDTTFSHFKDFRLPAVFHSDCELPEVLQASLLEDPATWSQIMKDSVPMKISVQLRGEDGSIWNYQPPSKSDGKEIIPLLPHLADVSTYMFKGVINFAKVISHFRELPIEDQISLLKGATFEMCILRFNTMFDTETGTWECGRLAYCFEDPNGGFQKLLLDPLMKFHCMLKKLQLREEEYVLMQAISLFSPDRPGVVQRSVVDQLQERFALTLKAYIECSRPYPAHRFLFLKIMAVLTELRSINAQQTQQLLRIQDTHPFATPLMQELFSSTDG
Thyroid hormone receptor beta (Homo sapiens), sequence (P10828 whole entry, looked up): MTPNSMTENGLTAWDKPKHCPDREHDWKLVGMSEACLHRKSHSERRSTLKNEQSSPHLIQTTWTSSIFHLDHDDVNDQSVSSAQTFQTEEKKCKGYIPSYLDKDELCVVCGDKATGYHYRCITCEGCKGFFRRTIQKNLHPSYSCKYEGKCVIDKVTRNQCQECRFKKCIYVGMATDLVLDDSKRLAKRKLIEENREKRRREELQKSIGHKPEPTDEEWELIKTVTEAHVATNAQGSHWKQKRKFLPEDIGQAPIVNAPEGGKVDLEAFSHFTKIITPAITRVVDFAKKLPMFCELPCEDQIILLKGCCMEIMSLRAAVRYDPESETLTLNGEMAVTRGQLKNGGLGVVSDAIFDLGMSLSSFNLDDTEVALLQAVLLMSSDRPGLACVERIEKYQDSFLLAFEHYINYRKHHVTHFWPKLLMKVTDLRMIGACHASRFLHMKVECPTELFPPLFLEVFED
Peroxisome proliferator-activated receptor gamma (Homo sapiens), sequence (P37231 whole entry, looked up): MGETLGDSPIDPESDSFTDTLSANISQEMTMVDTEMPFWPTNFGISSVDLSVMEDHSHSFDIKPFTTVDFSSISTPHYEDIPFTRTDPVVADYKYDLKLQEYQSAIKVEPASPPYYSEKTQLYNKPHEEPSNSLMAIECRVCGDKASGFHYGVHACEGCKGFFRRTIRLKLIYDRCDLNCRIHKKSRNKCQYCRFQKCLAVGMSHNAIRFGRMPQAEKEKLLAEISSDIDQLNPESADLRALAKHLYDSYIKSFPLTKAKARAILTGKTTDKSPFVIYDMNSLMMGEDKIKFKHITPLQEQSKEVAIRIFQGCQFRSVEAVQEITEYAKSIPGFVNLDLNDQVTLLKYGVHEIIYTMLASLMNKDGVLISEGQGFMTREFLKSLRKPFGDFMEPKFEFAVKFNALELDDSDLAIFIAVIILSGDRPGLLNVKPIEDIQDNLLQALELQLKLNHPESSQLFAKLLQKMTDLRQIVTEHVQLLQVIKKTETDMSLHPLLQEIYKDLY
Peroxisome proliferator-activated receptor alpha (Homo sapiens), sequence (Q07869 whole entry, looked up): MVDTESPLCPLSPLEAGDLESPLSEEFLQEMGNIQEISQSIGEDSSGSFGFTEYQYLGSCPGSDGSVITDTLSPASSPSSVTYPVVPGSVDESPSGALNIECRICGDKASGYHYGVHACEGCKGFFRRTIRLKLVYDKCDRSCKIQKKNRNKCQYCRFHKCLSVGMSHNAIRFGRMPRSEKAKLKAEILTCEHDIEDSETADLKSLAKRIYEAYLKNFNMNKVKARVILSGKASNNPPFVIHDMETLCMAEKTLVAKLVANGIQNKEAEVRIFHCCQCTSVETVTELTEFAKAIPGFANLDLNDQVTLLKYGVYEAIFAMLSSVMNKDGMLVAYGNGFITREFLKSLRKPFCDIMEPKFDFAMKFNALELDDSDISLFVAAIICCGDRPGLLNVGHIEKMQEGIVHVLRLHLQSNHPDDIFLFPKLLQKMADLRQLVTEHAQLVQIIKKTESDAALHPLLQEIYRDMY
Retinoic acid receptor RXR-alpha (Homo sapiens), sequence (P19793 whole entry, looked up): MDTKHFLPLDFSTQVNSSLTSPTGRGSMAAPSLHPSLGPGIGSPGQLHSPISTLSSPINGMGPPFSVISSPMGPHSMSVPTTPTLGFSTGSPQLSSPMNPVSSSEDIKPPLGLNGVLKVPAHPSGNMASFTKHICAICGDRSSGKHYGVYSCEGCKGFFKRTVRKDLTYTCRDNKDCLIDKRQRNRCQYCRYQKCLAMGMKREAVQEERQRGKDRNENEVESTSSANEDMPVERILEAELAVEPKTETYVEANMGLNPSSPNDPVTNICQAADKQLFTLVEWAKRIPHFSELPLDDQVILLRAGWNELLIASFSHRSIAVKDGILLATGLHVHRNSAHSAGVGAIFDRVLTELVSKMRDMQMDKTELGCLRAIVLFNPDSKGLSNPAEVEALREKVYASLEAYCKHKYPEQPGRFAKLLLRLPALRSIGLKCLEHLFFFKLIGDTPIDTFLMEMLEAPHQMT
Glucocorticoid receptor (Homo sapiens), sequence (P04150 whole entry, looked up): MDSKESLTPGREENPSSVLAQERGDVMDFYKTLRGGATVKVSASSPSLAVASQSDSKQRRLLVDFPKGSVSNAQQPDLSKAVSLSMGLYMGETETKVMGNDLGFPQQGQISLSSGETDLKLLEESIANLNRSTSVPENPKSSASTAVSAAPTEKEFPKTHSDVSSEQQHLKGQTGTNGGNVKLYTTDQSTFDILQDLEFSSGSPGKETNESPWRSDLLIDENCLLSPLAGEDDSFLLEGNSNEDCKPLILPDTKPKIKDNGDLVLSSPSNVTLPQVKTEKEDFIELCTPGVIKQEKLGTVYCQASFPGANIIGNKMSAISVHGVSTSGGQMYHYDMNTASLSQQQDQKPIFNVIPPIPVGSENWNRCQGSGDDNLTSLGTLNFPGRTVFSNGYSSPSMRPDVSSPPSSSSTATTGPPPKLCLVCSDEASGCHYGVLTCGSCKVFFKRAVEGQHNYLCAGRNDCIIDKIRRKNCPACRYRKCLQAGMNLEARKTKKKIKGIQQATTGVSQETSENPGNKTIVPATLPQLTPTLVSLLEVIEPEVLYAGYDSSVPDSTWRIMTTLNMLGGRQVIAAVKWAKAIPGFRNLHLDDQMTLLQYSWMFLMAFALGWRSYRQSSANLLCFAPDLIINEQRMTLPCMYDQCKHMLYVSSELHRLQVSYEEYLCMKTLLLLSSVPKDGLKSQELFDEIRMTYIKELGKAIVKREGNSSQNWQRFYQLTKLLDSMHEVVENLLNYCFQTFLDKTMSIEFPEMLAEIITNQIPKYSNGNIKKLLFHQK

For `CN(C)Cc1cc(CN(C)C)c(O)c(CN(C)C)c1`, the outcome [1] was “inactive”, the max response [2] was -13.7% and the Potency [3] was “inactive”. The Potency [4] was “inactive”, the max response [5] was -16.5% and the max response [6] was -13.1% (inactive). For the same compound, the activation [7] was -4% (inactive), the activation [8] was -0.675% (inactive) and the activation [9] was -0.0067% (inactive). For the same compound, the max response [10] was -1.39% (inactive), the Potency [11] was “inactive” and the max response [12] was -15.7% (inactive). The max response [13] was -7.71% (inactive), the Potency [14] was “inactive” and the max response [15] was 1.59% (inactive). The outcome [16] was “inactive”.

For `FC(F)(F)c1ccc(Cl)c(Cl)c1`, the activation [17] was -1.21% (inactive), the max response [18] was 40.3% and the outcome [1] was “inactive”. For the same compound, the Potency [19] was “inactive”, the max response [2] was -13.8% and the Potency [3] was “inactive”. The Potency [4] was “inactive”, the max response [5] was 5.97% and the max response [6] was -9.01% (inactive). The activity change % (negative = inhibition) [20] was 7.4% (inactive), the activation [7] was -5.24% (inactive) and the activation [8] was -0.0768% (inactive). The activation [9] was 3.72% (inactive), the max response [10] was 0.167% (inactive) and the Potency [11] was “inactive”. For the same compound, the max response [13] was -13.4% (inactive), the Potency [14] was “inactive” and the max response [15] was -0.267% (inactive). The outcome [16] was “inactive”.

In the case of `CCc1c(C(=O)O)c(=O)cnn1-c1ccc(Cl)cc1`, the max response [18] is reported as 48.3%, the outcome [1] is reported as “inactive” and the Potency [19] is reported as “inactive”. The Potency [4] was “inactive”, the max response [5] was -1.3% and the max response [6] was 7.37% (inactive). The activity change % (negative = inhibition) [20] was 4.34% (inactive), the activation [7] was 1.9% (inactive) and the activation [8] was -0.428% (inactive). For the same compound, the activation [9] was 0.0279% (inactive), the max response [10] was 3.7% (inactive) and the Potency [11] was “inactive”. The max response [12] was -3.97% (inactive), the max response [13] was -15.5% (inactive) and the Potency [14] was “inactive”. The max response [15] was -1.29% (inactive) and the outcome [16] was “inactive”.

For `CCCCC(CC)COP(=O)(O)OCC(CC)CCCC` (stereo unspecified), the activation [17] was -13.4% (inactive), the max response [18] was -17.6% and the Potency [4] was “inactive”. For the same compound, the max response [5] was -7.8%, the max response [6] was -10.6% (inactive) and the activity change % (negative = inhibition) [20] was -4.02% (inactive). For the same compound, the activation [9] was -0.89% (inactive), the max response [10] was 10.3% (inactive) and the max response [12] was -10.7% (inactive). For the same compound, the max response [13] was -5.86% (inactive), the Potency [14] was “inactive” and the max response [15] was 0.935% (inactive).

For `CCO[Si](CCC#N)(OCC)OCC`, the activation [17] was 2.23% (inactive), the outcome [1] was “inactive” and the Potency [19] was “inactive”. The max response [2] was -7.96%, the Potency [3] was “inactive” and the Potency [4] was “inactive”. For the same compound, the max response [5] was -13.6%, the max response [6] was -7.94% (inactive) and the activity change % (negative = inhibition) [20] was 18.5% (inactive). For the same compound, the activation [8] was 0.629% (inactive), the max response [10] was -0.819% (inactive) and the Potency [11] was “inactive”. For the same compound, the max response [12] was -7.54% (inactive), the max response [13] was -14.2% (inactive) and the Potency [14] was “inactive”. The max response [15] was -1.9% (inactive) and the outcome [16] was “inactive”.

With `CCOC(=O)C(C)Oc1ccc(Oc2cnc3cc(Cl)ccc3n2)cc1` (stereo unspecified) the activation [17] was -6.64% (inactive), the outcome [1] was “inactive” and the Potency [19] was “inactive”. The max response [5] was 22.1%, the max response [6] was -14.1% (inactive) and the activation [9] was 1.27% (inactive). For the same compound, the max response [10] was 11.2% (inactive), the max response [12] was -11.5% (inactive) and the max response [13] was 4.59% (inactive). For the same compound, the outcome [16] was “inactive”.
